Experimental data reported in PubChem BioAssay AID485344 (National Center for Advancing Translational Sciences (NCATS), 2010).
The whole screen tested about 340,000 compounds, of which about 6,900 (2%) were called active. Many of the other results were omitted from the sample, so actives are more common in it than they were. Unmarked numbers belong to inactive results. No stated cut-off is given here; in the data, active means inhibition above about 30%; inactive means below that, where a call was filed.

Biological target: D(2) dopamine receptor (Homo sapiens) (UniProt P14416)
Sequence (P14416 whole entry, looked up): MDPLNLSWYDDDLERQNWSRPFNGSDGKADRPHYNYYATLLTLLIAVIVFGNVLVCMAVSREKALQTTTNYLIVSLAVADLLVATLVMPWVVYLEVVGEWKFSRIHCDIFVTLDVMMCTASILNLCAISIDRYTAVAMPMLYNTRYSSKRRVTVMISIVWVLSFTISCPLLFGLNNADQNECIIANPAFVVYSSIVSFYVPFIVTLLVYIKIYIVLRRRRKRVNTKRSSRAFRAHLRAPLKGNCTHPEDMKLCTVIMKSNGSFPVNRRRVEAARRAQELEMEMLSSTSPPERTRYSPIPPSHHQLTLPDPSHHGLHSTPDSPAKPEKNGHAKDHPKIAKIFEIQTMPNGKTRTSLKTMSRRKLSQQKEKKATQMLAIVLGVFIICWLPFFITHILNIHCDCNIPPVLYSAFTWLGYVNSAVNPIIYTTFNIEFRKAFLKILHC
Assay: HTS Assay for Allosteric Antagonists of the Human D2 Dopamine Receptor: Primary Screen for Antagonists; further: 0% is about no effect
Conditions: HEK293 TREx D2 cells, calcium flux, dopamine EC80; at 10 µM; hits give high values
Procedure, shortened: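 Compounds are added to dye-loaded, induced HEK293 T-REx cells coupled to calcium release via D2; after a 3 min kinetic read an EC80 dopamine stimulus is given and fluorescence is recorded for 3 more min.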

First: CCc1nnc(NC(=O)C2CCN(C(=O)c3ccccc3C)CC2)s1
Second: CCOC(=O)C1CCN(C(=O)c2cccc(S(=O)(=O)N(CC)c3ccccc3)c2)CC1
The inhibition of the first is lower: 14.3% for the first, 14.5% for the second.

Compared with `Cc1c(C)c2ccc(OCC(=O)N3CCC(C(=O)O)CC3)c(C)c2oc1=O`, `O=C(/C=C/c1ccccc1[N+](=O)[O-])OCC(=O)N1CCCC1` is higher in inhibition: 2.01% for the first, 4.52% for the second.

First: O=C(CNC(=O)C1COc2ccccc2O1)N/N=C/c1cc(Br)c(O)c(Br)c1 (configuration not stated)
Second: O=C(N/N=C/c1c[nH]c2ccccc12)c1cc2ccccc2o1
The inhibition of the first is higher: 7.94% for the first, -9.07% for the second.

Compared with `COc1cccc(CNC(=O)COC(=O)CN2C(=O)NC3(CCCCC3C)C2=O)c1` (configuration not stated), `O=C(COC(=O)c1cc(=O)[nH]c2ccccc12)NCc1cccc(Cl)c1` is lower in inhibition: 4.18% for the first, -19.7% for the second.

Going from `COc1cccc(C(=O)NCCS(=O)(=O)NCC2CCCO2)c1` (configuration not stated) to `COC(=O)CNS(=O)(=O)c1ccc(OC)cc1`, the inhibition falls from 8.23% to 6.78%.

Going from `COc1ccc(CN2CC(C(=O)NCCc3ccc(Cl)cc3)CC2=O)cc1` (configuration not stated) to `COc1ccc(CN2CC(C(=O)NC3CCCCC3)CC2=O)cc1` (configuration not stated), the inhibition rises from 4.69% to 9.38%.

First: O=C(NCCCN1CCCCCC1)C1CC(=O)N(C2CCCC2)C1 (configuration not stated)
Second: COc1ccc(NC(=O)CSc2nnc(C3CC3)n2C)cc1S(=O)(=O)N1CCCCC1
The inhibition of the first is lower: -15.4% for the first, -7.07% for the second.

First: CCOC(=O)N1CCN(c2c(NCCN3CCN(c4ccccc4F)CC3)c(=O)c2=O)CC1
Second: N#Cc1ccc(CN2CCN(CC(=O)Nc3ccccc3C(=O)NC3CC3)CC2)cc1
The inhibition of the first is lower: -8.27% for the first, 4.29% for the second.

Compared with `Nc1c(C(=O)OCC(=O)Nc2ccc(OC(F)F)cc2)[nH]c(=O)[nH]c1=O`, `CCCCN(C(=O)CSCC(=O)Nc1ccc(OC)cc1)c1c(N)n(CCC)c(=O)[nH]c1=O` is higher in inhibition: 0.0124% for the first, 9.85% for the second.

Compared with `Cc1ccc(CSc2ccc(S(=O)(=O)N3CCCCC3)cn2)cc1`, `COc1ccc(CCC(=O)N2CCN(S(=O)(=O)c3ccc(OC)cc3)CC2)cc1` is lower in inhibition: -10.3% for the first, -16.3% for the second.

Compared with `C/C(=N/NC(=O)CC(=O)N/N=C(\C)c1ccc([N+](=O)[O-])cc1)c1ccc([N+](=O)[O-])cc1`, `CCOC(=O)COc1ccc([N+](=O)[O-])cc1` is higher in inhibition: -6.92% for the first, 5.2% for the second.

Compared with `CC(=O)C[C@@H](O)CC(=O)[C@H]1OC(=O)CCCCCCc2ccccc21`, `CC[C@H](C)C(=O)N[C@H]1CCCN1C(=O)/C=C/c1ccccc1` is lower in inhibition: 3.89% for the first, 3.07% for the second.

First: Cc1ccccc1NC(=O)COc1cccc2c1CCNC2=O
Second: CCN(CC(=O)Nc1cc(Cl)ccc1C)C(=O)Cn1c(=O)cnc2ccccc21
The inhibition of the first is lower: -0.505% for the first, 17.9% for the second.

First: CC1Cc2ccccc2N1S(=O)(=O)c1cccc(C(=O)NCC(c2ccco2)N2CCCC2)c1 (configuration not stated)
Second: CNS(=O)(=O)c1cccc(C(=O)OCCCC(=O)c2ccccc2)c1
The inhibition of the first is lower: -15% for the first, -4.56% for the second.

First: C/C(N)=C(/C#N)C(=O)COC(=O)CNS(=O)(=O)c1ccc(C)cc1
Second: CCOC(=O)Nc1ccc(S(=O)(=O)N(C)C(C)C)cc1
The inhibition of the first is higher: 12.5% for the first, 2.07% for the second.

Compared with `CCOC(=O)c1c(Cc2ccc(Cl)cc2)c[nH]c1C`, `CCCCC(CCC(=O)Nc1ccc(C(=O)OCC)cc1)C(=O)O` (configuration not stated) is higher in inhibition: -4.64% for the first, 4.1% for the second.

Compared with `O=C(CSc1ncnc2sccc12)N1CCN(C(=O)c2cccs2)CC1`, `Cc1ccc2c(c1)N(C(=O)CCC(=O)NCc1cccnc1)CCO2` is lower in inhibition: 30% for the first, 13.2% for the second.

Compared with `Cc1occc1-c1nnc(SCC(=O)NC2CCCCC2)o1`, `CC1CN(C(=O)CCC(=O)NC2CCN(Cc3ccccc3)CC2)c2ccccc2O1` (configuration not stated) is lower in inhibition: 6.65% for the first, -8.98% for the second.

Compared with `O=C(N[C@@H](Cc1c[nH]c2ccccc12)C(=O)O)OCC1c2ccccc2-c2ccccc21`, `CC(C)(COC(=O)Nc1ccccc1)COC(=O)Nc1ccccc1` is lower in inhibition: 5.76% for the first, -9.72% for the second.

Compared with `COc1ccc(C)cc1NC(=O)CSc1nnc2ccc(-c3ccccn3)nn12`, `O=C(N/N=C/c1coc2ccccc2c1=O)c1cc2ccccc2o1` is lower in inhibition: 24.5% for the first, -7.75% for the second.

First: Cc1cccc2c1N(CC(=O)OC(C)C)C(=O)C2=O
Second: CC(C)OC(=O)CN1C(=O)C(=O)c2ccccc21
The inhibition of the first is lower: 0.945% for the first, 2.86% for the second.

First: Cc1ccc(C(=O)OC(C)CN2CCOCC2)cc1 (configuration not stated)
Second: Cc1cccc(C(=O)OC(C)CN2CCCC2)c1 (configuration not stated)
The inhibition of the first is higher: 12.8% for the first, -14% for the second.

First: CC1CC(C)CN(C/C=C/c2ccccc2[N+](=O)[O-])C1 (configuration not stated)
Second: COC(=O)[C@]1(S(=O)(=O)c2ccccc2)C[C@@H]2ON=C(c3ccc(OC)cc3)[C@@H]2C1
The inhibition of the first is higher: 7.28% for the first, -8.41% for the second.

Compared with `CC(=O)NC12CC3CC(C1)CC(C(=O)N1CCN(C(=O)c4ccco4)CC1)(C3)C2`, `Cc1ccc(NC(=O)OCCNC(=O)c2ccncc2)cc1` is lower in inhibition: -36.2% for the first, -36.9% for the second.

`Cc1c(CC(=O)N2CCN(C(=O)C3COc4ccccc4O3)CC2)c(=O)oc2c(O)c(O)ccc12` (configuration not stated) was tested, and the inhibition was 60% (active).
In the case of `O=C(NCCCN1CCN(c2ccccc2F)CC1)C1CCC(=O)N1C1CCCCC1` (configuration not stated), the inhibition was 55.7% (active).
In the case of `COc1ccc(CN2CC(C(=O)NCCN3CCN(c4ccccc4F)CC3)CC2=O)cc1` (configuration not stated), the inhibition was 78.4% (active).
In the case of `C/C(=N\N(C)C)c1ccc(OCCOc2ccc([N+](=O)[O-])cc2)cc1`, the inhibition was 33.5% (active).
`COC(=O)CNS(=O)(=O)c1ccc(Cc2ccc(S(=O)(=O)NCC(=O)OC)cc2)cc1` was tested, and the inhibition was 41.3% (active).
With `CC(=O)c1c(C)c[nH]c1C` the inhibition was 31.1% (active).
In the case of `CC1CN(C(=O)CCC(=O)NCc2cccnc2)c2ccccc2O1` (configuration not stated), the inhibition was 35.5% (active).
In the case of `Cc1c(/C=N\NC(=O)c2cc3ccccc3o2)c2ccccc2n1C`, the inhibition was 33.1% (active).
`CCOC(=O)CN1C(=O)C(=O)c2cc(C)ccc21` was tested, and the inhibition was 37% (active).
For `CC(CN1CCOCC1)OC(=O)c1ccc(C(C)(C)C)cc1` (configuration not stated), the inhibition was 70.8% (active).
With `O=[N+]([O-])c1ccccc1/C=C/CN1CCCC(CO)C1` (configuration not stated) the inhibition was 35.4% (active).
For `N#C[C@]1(S(=O)(=O)c2ccccc2)C[C@@H]2ON=C(c3cccc(Br)c3)[C@@H]2C1`, the inhibition was 41.5% (active).
For `CCCCCOC(=O)NCCOC(=O)Nc1ccc(C(=O)OCC)cc1`, the inhibition was 33% (active).
`CCOC(=O)Nc1ccc(NC(=O)OCC)cc1` was tested, and the inhibition was 38.8% (active).
